High-throughput results: PubChem BioAssay, National Center for Advancing Translational Sciences (NCATS)
Shown are actives, neighbours in structure and some others; about 10% of the full set was active somewhere.
VDR inh = Inhibitors of the vitamin D receptor (VDR): qHTS. Vitamin D3 receptor (Homo sapiens), P11473. VDR-SRC2-3 peptide fluorescence polarization, 2 h. Potency, µM, actives largely listed as inhibitors. 0.93% of 400,000 active. AID 504847, 2011
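After 23 nl compound addition and a short centrifugation, plates sat for 2 hours at ambient temperature; polarization of fluorescence then indicated loss of VDR binding to peptide SRC2-3.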
CCT modulator = High-Throughput Screening for Modulators of Cytosolic Chaperonin Activity; 0.3% of 360,000 active; activity change, % (test concentration not listed), hits read low; purified chaperonin ATPase assay, HTRF ADP detection, 30 min; in the data active means activity change below about -30%
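We incubate TRiC, 40 or 20 nM final, with library compounds at 76 uM and 10 uM ATP for 30 min at 37 °C. ADP formed is detected with Transcreener HTRF reagents after 30 min at room temperature.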
PLK1 PBD block = qHTS for Inhibitors of PLK1-PDB (polo-like kinase 1 - polo-box domain): Primary Screen | Plk1 PBD binding of FITC phosphopeptide, fluorescence polarization | Potency, µM, actives largely listed as inhibitors | 2.8% of 360,000 active; further: series mostly up to about 57 µM; nearly all actives have a fitted effect of over 65% in size
Target sequence (P53350 whole entry, looked up, the tested form may be a part): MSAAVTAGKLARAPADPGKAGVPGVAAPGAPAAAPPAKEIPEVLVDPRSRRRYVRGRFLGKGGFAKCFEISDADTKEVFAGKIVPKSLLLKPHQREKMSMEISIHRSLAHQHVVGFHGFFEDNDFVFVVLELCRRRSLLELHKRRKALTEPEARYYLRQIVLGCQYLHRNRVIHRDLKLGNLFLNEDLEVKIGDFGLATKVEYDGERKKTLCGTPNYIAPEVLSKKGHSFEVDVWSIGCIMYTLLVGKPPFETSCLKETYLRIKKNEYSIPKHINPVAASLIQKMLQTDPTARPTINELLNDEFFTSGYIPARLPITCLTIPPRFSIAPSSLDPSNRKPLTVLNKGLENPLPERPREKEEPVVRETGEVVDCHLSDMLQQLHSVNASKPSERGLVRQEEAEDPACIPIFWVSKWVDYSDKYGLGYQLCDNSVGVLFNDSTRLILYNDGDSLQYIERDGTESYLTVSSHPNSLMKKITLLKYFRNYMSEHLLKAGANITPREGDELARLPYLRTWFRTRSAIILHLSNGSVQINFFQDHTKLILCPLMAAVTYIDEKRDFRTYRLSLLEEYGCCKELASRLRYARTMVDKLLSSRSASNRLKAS
G9a inh = qHTS Assay for Inhibitors of Histone Lysine Methyltransferase G9a; Histone-lysine N-methyltransferase EHMT2 (Homo sapiens), Q96KQ7; G9a H3K9 monomethylation, AlphaScreen, 2 h; Potency, µM (highest dose often 102 µM), actives largely listed as inhibitors; 8.8% of 350,000 active; AID 504332, 2011; further: nearly all actives have a fitted effect of over 75% in size
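G9a (20 nM) was preincubated 15 min with compound, then reacted 2 h at room temperature with 500 nM biotin-H3K9 peptide and 20 µM SAM. Monomethyl-H3K9 detected by AlphaScreen using anti-H3K9me1 antibody.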
MmCpn inh = Inhibitors of TCP-1 ring complex (TRiC) of Methanococcus maripaludis (MmCpn): qHTS. purified Mm-Cpn ATPase, ADP Transcreener TR-FRET. Potency, µM (top dose mostly 76.9 µM), usual class: inhibitors. 0.031% of 330,000 active. AID 504842, 2011; further: nearly all actives have a fitted effect of over 80% in size
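ATPase turnover read by TR-FRET ADP competition (Eu cryptate antibody/ADP-d2, 665/590 nm): 10uM ATP final, 25nM Mm-CPN final, 30 min 37degC after 10-min compound preincubation, pH 7.4 Tris/KCl/MgCl2/DTT buffer.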
Sfp PPTase inh = qHTS Assay for Inhibitors of Bacillus subtilis Sfp phosphopantetheinyl transferase (PPTase). 4'-phosphopantetheinyl transferase ffp (Bacillus subtilis), Q9F4F7. Biochemical Sfp PPTase activity, qHTS. Potency, µM, actives largely listed as inhibitors. 3.5% of 310,000 active. AID 1490, 2009;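 further: the enzyme is Sfp with the accession as filed and its product quenches rhodamine fluorescence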
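Buffer: 50 mM Hepes-Na pH 7.6, 10 mM MgCl2, 0.01% Nonidet P-40, 0.01% BSA. Enzyme 15 nM, pre-exposed to compound 15 min; substrates then added and fluorescence change tracked over 30 min.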
Hits are given with their value; ! = not active in a repeat; [ ] = another dose, or the depositor's remark. Unless noted, the call rests on the fitted dose curve; in most records, active means well fitted curve in the direction sought with a large enough effect; inconclusive means small, poorly fitted or top-dose-only effect, or another doubt; inactive means no such curve, though single readings can be large; an effect the other way counts as inactive or inconclusive.

For Cc1noc(NS(=O)(=O)c2ccc(NC(=O)CSc3nc4c(cc3C#N)CCCCC4)cc2)c1C the results were VDR inh inactive, CCT modulator inactive, PLK1 PBD block inconclusive, G9a inh 79µM, MmCpn inh inactive and Sfp PPTase inh inactive.
`Cn1nc(C(=O)Nc2cc(F)ccc2F)c2c1-c1ccccc1SC2` gave VDR inh inactive and G9a inh inactive.
Screening Cc1cc(C)c(NC(=S)N(Cc2cccnc2)Cc2ccco2)c(C)c1 returned VDR inh inactive, CCT modulator inactive, PLK1 PBD block inactive, G9a inh inconclusive, MmCpn inh inactive and Sfp PPTase inh inactive.
`CCOc1ccc(C(CC(=O)O)NC(=O)COc2ccccc2)cc1OC` (configuration not stated) gave VDR inh inactive, CCT modulator inactive, PLK1 PBD block inactive, G9a inh inactive, MmCpn inh inactive and Sfp PPTase inh inactive.
For COc1cccc(C(C2=C(O)CC(C)(C)CC2=O)C2C(=O)CC(C)(C)CC2=O)c1 (configuration not stated) the results were VDR inh inconclusive, CCT modulator inactive, PLK1 PBD block inconclusive, G9a inh 45µM, MmCpn inh inactive and Sfp PPTase inh inactive.
`CN1CCN(CCC(=O)Nc2ccc(Cl)cc2)CC1` gave VDR inh inactive and G9a inh 11.2µM.
CN(C)CC(O)COC(c1ccccc1)c1ccccc1 (configuration not stated) was read as VDR inh inactive, CCT modulator inactive, PLK1 PBD block inactive, G9a inh inactive, MmCpn inh inactive and Sfp PPTase inh inactive.
`N#C/C(=C\c1ccc(-c2cccc([N+](=O)[O-])c2)o1)C(=O)N1CCOCC1` gave VDR inh inactive, CCT modulator inactive, PLK1 PBD block inactive, G9a inh inactive, MmCpn inh inactive and Sfp PPTase inh inactive.
Screening Cc1ccc(C(=O)N/C(=C/c2ccco2)C(=O)Nc2cccc(C)c2)cc1 returned VDR inh inactive, CCT modulator inactive, PLK1 PBD block inactive, G9a inh inconclusive, MmCpn inh inactive and Sfp PPTase inh 35µM.
`CC(C)C(=O)NNS(=O)(=O)c1ccccc1` gave VDR inh inactive, CCT modulator inactive, PLK1 PBD block inactive, G9a inh inactive, MmCpn inh inactive and Sfp PPTase inh inactive.
Screening CCOC(=O)c1sc(NC(=O)CSc2nc3ccccc3s2)c(C(=O)OCC)c1C returned G9a inh inactive, MmCpn inh inactive and Sfp PPTase inh inactive.
Screening Cc1cccc(C)c1OCCCN1CCCC1 returned VDR inh inactive, CCT modulator inactive, PLK1 PBD block inactive, G9a inh 10µM, MmCpn inh inactive and Sfp PPTase inh inactive.
For Oc1cccc(/C=N\Nc2nncc(-c3ccccc3)n2)c1 the results were VDR inh inconclusive, CCT modulator inactive, PLK1 PBD block 21µM, G9a inh inactive[12.7 µM], MmCpn inh inactive and Sfp PPTase inh inactive.
Screening COc1ccc(Cn2c(CNS(=O)(=O)c3ccc(Cl)s3)nc3cccnc32)cc1 returned VDR inh inactive and G9a inh inactive.
`Cc1nc(-c2ccccc2O)n(S(=O)(=O)N(C)C)n1` gave VDR inh inactive, CCT modulator inactive, PLK1 PBD block inconclusive, G9a inh inactive[12.7 µM], MmCpn inh inactive and Sfp PPTase inh inactive.
`COC1=C(Nc2ccccc2)C(=O)c2ccccc2C1=O` gave VDR inh 45µM, CCT modulator inactive, PLK1 PBD block inactive, G9a inh 11µM, MmCpn inh inactive and Sfp PPTase inh inactive.
`COc1ccc(N2CCN(C(=O)CN(C)S(=O)(=O)c3cccs3)CC2)cc1` gave VDR inh inactive, CCT modulator inactive, PLK1 PBD block inactive, G9a inh 50.1µM!, MmCpn inh inactive and Sfp PPTase inh inactive.
For COc1ccc(N2CCN(Cc3nc4c(c(=O)[nH]c(=O)n4C)n3Cc3ccccc3)CC2)cc1 the results were VDR inh inactive and G9a inh inactive.
Screening COCCN(C(=S)Nc1ccc(C)cc1C)C(C)c1cccs1 (configuration not stated) returned VDR inh inactive, CCT modulator inactive, PLK1 PBD block inactive, G9a inh inactive, MmCpn inh inactive and Sfp PPTase inh inactive.
Screening O=C(CN(Cc1ccccc1)C1=NCCS1)c1ccccc1 returned VDR inh inactive, CCT modulator inactive, PLK1 PBD block inactive, G9a inh 50.1µM, MmCpn inh inactive and Sfp PPTase inh inactive.
COC(=O)NCC12CC3CC(C1)CC(CNC(=O)OC)(C3)C2 was read as VDR inh inactive, CCT modulator inactive, PLK1 PBD block 11.9µM, G9a inh inactive, MmCpn inh inactive and Sfp PPTase inh inactive.
For CN1CCCC(OC(=O)COc2ccccc2)C1 (configuration not stated) the results were VDR inh inactive, CCT modulator inactive, PLK1 PBD block inactive, G9a inh 50µM, MmCpn inh inactive and Sfp PPTase inh inactive.
For O=c1c2c3n(c(=S)nc2[nH]n1-c1ccccc1)CCCCC3 the results were VDR inh inactive, CCT modulator inactive, PLK1 PBD block inactive, G9a inh 50µM, MmCpn inh inactive and Sfp PPTase inh inactive.
CC(C)(C)c1nnc(NC(=O)c2ccc3c(c2)OCO3)s1 was read as VDR inh 79.4µM, CCT modulator inactive, PLK1 PBD block 5.97µM, G9a inh 3.55µM, MmCpn inh inactive and Sfp PPTase inh 22.4µM.
Screening COc1ccc(C2=NN(C(=O)CSc3nc4ccccc4s3)C(c3ccc(F)cc3)C2)cc1 (configuration not stated) returned VDR inh inactive, CCT modulator inactive, PLK1 PBD block inactive, G9a inh inactive, MmCpn inh inactive and Sfp PPTase inh inactive.
CN1CCCC(OC(=O)CCCC(=O)OC2CCCN(C)C2)C1 (configuration not stated) was read as VDR inh inactive, CCT modulator inactive, PLK1 PBD block inactive, G9a inh inactive[0.0925 µM], MmCpn inh inactive and Sfp PPTase inh inactive.
For Cc1ccc(C(C)C)c(OCCn2ccnc2C)c1 the results were VDR inh inactive, CCT modulator inactive, PLK1 PBD block inactive, G9a inh 10µM, MmCpn inh inactive and Sfp PPTase inh inactive.
Screening CCCN(CCC)CC(O)CN(c1cc([N+](=O)[O-])ccc1OC)S(=O)(=O)c1ccccc1 (configuration not stated) returned VDR inh inactive, CCT modulator inactive, PLK1 PBD block inactive, G9a inh 56µM, MmCpn inh inactive and Sfp PPTase inh inactive.
COc1ccc(NC(=O)CSC2=Nc3ccccc3C3=NC(CCC(=O)NC4CCCCC4)C(=O)N23)cc1Cl (configuration not stated) was read as VDR inh inactive and G9a inh inactive.
